LASV entry inh: qHTS for Inhibitors of binding or entry into cells for Lassa Virus; Lassa virus pseudotype entry inhibition, cell reporter; Potency, µM (titrated, usually from 37.9 µM), for the others: at the highest dose activity change, negative = inhibition, most hits filed as inhibitors; hit rate 1.2% among 300,000; AID 540256, 2011; calls by dose curve; tested in HEK293 cells; further: potency means the concentration at half of the fitted maximal effect; nearly all actives have a fitted effect of over 50% in size
MARV entry inh: qHTS for inhibitors of binding or entry into cells for Marburg Virus; Marburg virus pseudotyped entry inhibition, cell reporter; Potency, µM (highest dose often 37.8 µM), for inactives: at the top dose activity change, negative = inhibition, most hits filed as inhibitors; hit rate 1.8% among 300,000; AID 540276, 2011; calls by dose curve; tested in HEK293 cells; further: potency means the concentration at half of the fitted maximal effect
Vaccinia mCherry: qHTS for Stage-Specific Inhibitors of Vaccinia Orthopoxvirus: mCherry Reporter Primary qHTS; Vaccinia virus mCherry reporter infection, fluorescence; Potency, µM (series often up to 36.5 µM), without a hit: at the highest dose activity change, negative = inhibition, hits mostly inhibitors; hit rate 0.63% among 310,000; AID 720579, 2013; calls by dose curve; tested in A549 cells; further: potency means the concentration at half of the fitted maximal effect; nearly all actives have a fitted effect of over 35% in size
HCMV inh: qHTS Assay for inhibitors of the human cytomegalovirus (HCMV); HFF cells, HCMV-luciferase reporter, 72 h; hits give low values; activity change, negative = inhibition, % at 57.5 µM; hit rate 4.5% among 410,000; in the data active means activity change below about -60%; inconclusive means no clear call, values can overlap the other calls; inactive means above about -39%
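HFF cells seeded 16 h at 37C, treated with compounds, infected with luciferase-reporter HCMV at MOI 1 PFU/cell; luciferase read at 72 h post infection, normalized to buffer-only and Salinomycin controls.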
Vaccinia Venus: qHTS for Stage-Specific Inhibitors of Vaccinia Orthopoxvirus: Venus Reporter Primary qHTS | Potency, µM (series often up to 36.5 µM), for inactives: at the top dose activity change, negative = inhibition, usual class: inhibitors | hit rate 0.46% among 330,000 | Vaccinia virus Venus reporter expression, fluorescence; calls by dose curve; tested in A549 cells; further: potency means the concentration at half of the fitted maximal effect; nearly all actives have a fitted effect of over 30% in size
HCV inhibitor: qHTS Assay for Inhibitors of Hepatitis C Virus (HCV); Huh7.5.1 HCVcc-Cre infection, luciferase reporter, 44 h; AID 651820, 2012; Potency, µM (titrated, usually from 41.8 µM), for the others: at the highest dose activity change, negative = inhibition, hits mostly inhibitors; hit rate 3.4% among 340,000; active means well fitted inhibition curve with a large enough effect; inconclusive means small, poorly fitted or top-dose-only effect, or another doubt; inactive means no such curve, though single readings can be large or run the other way; further: potency means the concentration at half of the fitted maximal effect
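Infectious HCV cell culture screen: compound-treated cells (1,000/well, pre-plated 4 h) are infected with HCVcc-Cre at roughly 0.5 moi and grown 44 h. Infection is quantified by luciferase signal after 15 min substrate incubation at room temperature.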
Starred values were filed as active, the others as inactive; i = inactive; ? = inconclusive; . = not tested or not shown; + = active, no number; [ ] = remark or other dose. Most compounds without a hit are left out; they make up all but 7.8% or so of the library. On the % scale 0 is the no-effect control and ±100 the full control effect.

SMILES	LASV entry inh	MARV entry inh	Vaccinia mCherry	HCMV inh	Vaccinia Venus	HCV inhibitor
Cc1ccc2[nH]c3c(N4CCOCC4)ncnc3c2c1	7%	-29%[46.1 µM]	-26%	?	-19%	?
CC(C)=CCN1CCN(Cc2cnc(C)s2)CC1CCO (centres undefined)	25%	1%[46.1 µM]	-4%	-9	-1%	5%
CC(=O)c1cccc(OCC(O)CNCCc2ccc(Cl)cc2)c1 (centres undefined)	11%[46.1 µM]	0%[46.1 µM]	-2%	46	-10%	-16%
CCC(=O)Nc1nnc(SCC(=O)NCC2CCCO2)s1 (centres undefined)	?	16%	-17%	9	-21%	3.5µM*
Cc1ccccc1NC(=O)c1cc(S(=O)(=O)c2ccccc2)ccc1Cl	?	?	.	-16	-24%	-28%
C[C@@H]1CN([C@@H](C)CO)C(=O)Cc2cc(NC(=O)Nc3ccc(F)cc3)ccc2O[C@@H]1CN(C)Cc1ccc(Cl)c(Cl)c1	.	.	?	8	11µM*	?
COc1ccc(F)cc1CSc1nnnn1-c1ccc(O)cc1	?	?	?	-62*	-15%	?
CCN(c1ccccc1)S(=O)(=O)c1ccc2ccccc2c1	8%	-24%	-7%	-20	1%	5.6µM*
C=CCn1c(N2CCCCCC2)nc2c1c(=O)[nH]c(=O)n2C	-17%	-6%	?	-17	-15%	14%
CCCOc1ccccc1C(=O)Nc1ccc(S(=O)(=O)N2CCN(C)CC2)cc1	.	.	.	-22	.	22µM*
CC(=O)C1=C(c2cccc([N+](=O)[O-])c2)N(C(C)=O)n2c(C)nnc2S1	?	?	.	-93*	.	?
CC(C)C1CCN(C(=O)C2CCC(=O)N(CCc3ccc(Cl)cc3)C2)CC1 (centres undefined)	-18%	6%	-5%	-64*	-23%	?
C=C[C@@H]1c2cccc(C)c2N(S(=O)(=O)c2ccc(C)cc2)[C@H](c2ccccc2)C1(C#N)S(=O)(=O)c1ccccc1 (some centres undefined)	.	.	i	-11	-25%	-22%
COc1ccc(-c2cn3c(C)c(C(=O)NCCN4CCOCC4)sc3n2)cc1	3%	6%	-10%	126	0%	?
COc1ccc(N2CCN(C(=O)C3CCCN(S(=O)(=O)c4ccc(C)cc4)C3)CC2)cc1 (centres undefined)	.	-27%[46.1 µM]	-6%	?	3%	2.5µM*
Clc1ccc(CN2C3=NCCCN3c3ccccc32)cc1Cl	?	?	-1%	-84*	-21%	?
COc1ccc(S(=O)(=O)NCC(c2ccco2)N2CCN(c3ccccc3F)CC2)cc1OC (centres undefined)	-21%[46.1 µM]	.	-5%	27	-12%	.
O=C(Nc1sc2c(c1C(=O)O)CCCC2)c1cccc(Cl)c1	.	.	.	28	.	-2%
CCn1nnc2cc(C(=O)Nc3ccc(Br)cc3F)ccc21	?	.	1%	15	-2%	.
